PubChem BioAssay AID504652 (National Center for Advancing Translational Sciences (NCATS), 2011)
Hit rate of the full screen: of about 360,000 compounds, about 11,000 (3.1%) were called active. No stated cut-off is given here; in the data, active means activity change below about -30%; inactive means the rest. The entries come from a sample that favours actives as a whole.

Target: D(1A) dopamine receptor (Homo sapiens) (UniProt P21728)
Assay: Antagonist of Human D 1 Dopamine Receptor: qHTS
Settings: HEK293 TREx D1 cells, calcium flux, dopamine EC80; at 10 µM; hits give low values
Procedure, shortened: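 Inducible Hek293 Trex D1 cells (tetracycline, overnight, 30 C). Calcium dye 30–90 min RT. Antagonist mode: EC80 dopamine added after 180 s compound read.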
On the % scale 0 is the no-effect control and ±100 the full control effect.

D(1A) dopamine receptor (Homo sapiens), sequence (P21728 whole entry, looked up): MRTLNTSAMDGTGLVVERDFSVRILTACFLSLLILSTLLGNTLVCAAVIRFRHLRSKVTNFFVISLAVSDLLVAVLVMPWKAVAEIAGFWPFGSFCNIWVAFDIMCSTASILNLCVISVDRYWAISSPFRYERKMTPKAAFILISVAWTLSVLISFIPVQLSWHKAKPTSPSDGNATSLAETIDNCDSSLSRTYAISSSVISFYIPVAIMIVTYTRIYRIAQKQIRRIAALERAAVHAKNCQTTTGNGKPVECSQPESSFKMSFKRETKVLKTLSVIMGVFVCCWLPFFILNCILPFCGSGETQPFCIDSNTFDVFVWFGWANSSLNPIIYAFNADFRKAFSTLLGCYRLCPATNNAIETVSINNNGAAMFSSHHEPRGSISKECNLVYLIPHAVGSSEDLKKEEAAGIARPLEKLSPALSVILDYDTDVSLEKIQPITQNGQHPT

| SMILES | activity change, negative = inhibition |
| --- | --- |
| CCCSc1ncc(Cl)c(C(=O)Nc2sc3c(c2C(=O)NCCOC)CCCC3)n1 | 3.43% (inactive) |
| Cc1nc2nc(SCC(=O)NC3CCC(C)CC3)nn2c(C)c1Cc1ccccc1Cl (configuration not stated) | -18.6% (inactive) |
| Cc1ccccc1NC(=O)Cn1cc(C(=O)c2cccs2)c2ccccc21 | -14.9% (inactive) |
| O=C(Nc1ccc(Cl)cc1)OCc1cc(-c2ccccc2)on1 | -17% (inactive) |
| CC(C)c1ccc(NC(=S)NC2CC3C=CC2C3)cc1 (configuration not stated) | -34.1% (active) |
| Cc1ccccc1CN1CCC(CNC(=O)c2cc3ccc4cccnc4c3[nH]2)CC1 | -3.23% (inactive) |
| Cc1nc2nc(SCC(=O)N(Cc3ccccc3)C(C)C)nn2c(C)c1Cc1ccccc1Cl | -7.72% (inactive) |
| CC(C)C12CN3CC(C(C)C)(CN(C1)C3c1ccc(OCc3ccccc3)cc1)C2=O (configuration not stated) | -2.54% (inactive) |
| NC(=O)NC(=O)C(OC(=O)CCNS(=O)(=O)c1ccccc1)c1ccccc1 (configuration not stated) | -53% (active) |
| Cn1c(Cn2nnc3ccccc32)nnc1SCC(=O)c1ccccc1F | -30.4% (active) |
| COc1cc(OC)c(N2CC(C(=O)Nc3cc(Cl)ccc3N3CCOCC3)CC2=O)cc1Cl (configuration not stated) | -18.4% (inactive) |
| CCN(CC)C(=O)C(=O)c1cn(CC(=O)NCc2ccc3c(c2)OCO3)c2ccccc12 | -3.14% (inactive) |
| O=C(Nc1ccc2oc(-c3ccc(O)c(Br)c3)nc2c1)c1cc2ccccc2o1 | -6.68% (inactive) |
| Cc1ccc(C(=O)Nc2ccccc2F)cc1S(=O)(=O)N1CCOCC1 | -16.7% (inactive) |
| CCCNC(=O)c1ccc(N2CCC3(CC2)CC(c2ccc(Cl)cc2)=NO3)c([N+](=O)[O-])c1 | -31.3% (active) |
| Cn1cc(S(=O)(=O)Nc2ccc(Cl)cc2Cl)c(=O)n(C)c1=O | 1.88% (inactive) |
| Cc1cc(/C=C(/C#N)C(=O)Nc2ccc(Cl)cc2)c(C)n1-c1cccnc1 | -14.3% (inactive) |
| COc1cc(NC(=O)c2ccccc2NS(=O)(=O)c2ccc(Cl)s2)cc(OC)c1 | -11.8% (inactive) |
| Cc1nc(CNS(=O)(=O)c2cc([N+](=O)[O-])ccc2C)cs1 | 8.15% (inactive) |
| COc1ccc(-c2nc(CN3CCC(C(=O)NCCN(CC(C)C)CC(C)C)CC3)c(C)o2)cc1OC | -3.04% (inactive) |
| O=C(c1ccco1)N1CCN(C(=O)C2CC(c3ccc(F)cc3)=NO2)CC1 (configuration not stated) | -3.06% (inactive) |
| CC1=NN(C(=O)CCc2ccccc2O)C(O)(C(F)(F)F)C1 (configuration not stated) | 12.3% (inactive) |

| SMILES | activity change, negative = inhibition |
| --- | --- |
| NS(=O)(=O)c1ccc2nc(NC(=O)COc3ccccc3)sc2c1 | -38.3% (active) |
| COc1cccc(N2CCN(C(=O)C3CCCN(S(=O)(=O)c4cnc[nH]4)C3)CC2)c1 (configuration not stated) | -10% (inactive) |
| COc1cc(NS(=O)(=O)c2ccc(NC(=S)NC(=O)c3ccc(Br)cc3)cc2)ncn1 | -8.88% (inactive) |
| O=C(O)C1C2C=CC(C2)C1C(=O)N1CCN(CCO)CC1 (configuration not stated) | -46.7% (active) |
| Cc1ccc(NC(=O)N2CCC(c3nc4c(nnn4Cc4c(F)cccc4Cl)c(=O)[nH]3)CC2)cc1 | -40.8% (active) |
| COc1ccc(N2CCN(c3cc(C)nc4nncn34)CC2)cc1 | -2.83% (inactive) |
| CCC(=O)Nc1ccc(S(=O)(=O)NCC2CCCO2)cc1 (configuration not stated) | -9.18% (inactive) |
| CCOC(=O)Cc1ccc(NC(=O)Nc2c[nH]c(=O)[nH]c2=O)cc1 | 0.423% (inactive) |
| Cc1cccc2c1cnn2C(=O)CCC(=O)NC1CCCCC1 | 11.5% (inactive) |
| COc1cc(NC(=O)c2cc(C3CC3)nc3c2c(C)nn3-c2ccccc2)cc(OC)c1 | 0.344% (inactive) |
| CC(=O)Nc1ccc(NC(=O)CSc2nnc3c4cc(Br)ccc4n(C)c3n2)cc1 | -2.66% (inactive) |
| Cc1ccccc1NC(=O)c1cc2c([nH]c1=O)CC(C)(C)CC2=O | -6.86% (inactive) |
| COc1ccc(C(=O)NC2CC2)cc1OC1CCN(Cc2cnn(C)c2)CC1 | -6.25% (inactive) |
| COc1ccc(NC(=O)CCc2nnc3n(CC(C)C)c(=O)c4ccccc4n23)cc1OC | 12% (inactive) |
| CCN1CCN(CCCNC(=O)c2cnn(-c3ccc(C)cc3C)c2C2CCN(C(=O)OC(C)(C)C)CC2)CC1 | 6.05% (inactive) |
| O=C(O)[C@@H]1CCCN1c1ncnc2sc3c(c12)CCC3 | -59.2% (active) |
| CC1CCN(c2ccc(S(=O)(=O)Nc3cc(C(=O)O)cc(C(=O)O)c3)cc2[N+](=O)[O-])CC1 | 21.6% (inactive) |
| COC(=O)c1cc(NC(=O)c2cccnc2)ccc1N1CCOCC1 | 1.15% (inactive) |
| CCn1cc(/C=C(\NC(=O)c2cc(OC)c(OC)c(OC)c2)C(=O)N2CCN(C)CC2)c2ccccc21 | 3.95% (inactive) |
| COc1ccc(NC(=O)c2ccc3oc(=O)c(S(=O)(=O)c4ccc(F)cc4)cc3c2)c(OC)c1 | 4.65% (inactive) |
| CCc1ccccc1NC(=O)N1CCC2(CC1)Oc1ccccc1C(=O)N2Cc1ccccc1F | -12.2% (inactive) |
| CCN(c1ccc(Cl)cc1)S(=O)(=O)c1nnc(NC(=O)c2ccco2)s1 | -1.57% (inactive) |

| SMILES | activity change, negative = inhibition |
| --- | --- |
| CN1CCN(C(CNC(=O)c2ccccc2F)c2ccc3c(c2)OCO3)CC1 (configuration not stated) | 8.69% (inactive) |
| Cc1sc(C2C(C#N)=C(N)N(c3cccc(Cl)c3)C3=C2C(=O)CCC3)cc1CN1CCOCC1 (configuration not stated) | -16.8% (inactive) |
| O=C(Cc1ccc(Cl)cc1)Nc1ccc2nn(-c3ccc(Cl)cc3)nc2c1 | -2.04% (inactive) |
| CCN(c1ccccc1)S(=O)(=O)c1cccc(C(=O)NCc2ccccc2CN2CCOCC2)c1 | -31.4% (active) |
| COc1ccc(CCNC(=O)c2cnc3sc(N4CCCCCC4)nn3c2=O)cc1OC | -6.51% (inactive) |
| Cc1ccc(S(=O)(=O)N2CC(=O)Nc3ccccc32)cc1C | 7.51% (inactive) |
| CC(C)Cc1nnc(NC(=O)CCc2ccccc2)s1 | 3.92% (inactive) |
| CCN(CC)c1ccc(NC(=O)CN2C(=O)c3cccnc3Oc3ccc(Cl)cc32)c(C)c1 | -6.59% (inactive) |
| Cc1ccccc1NC(=O)Cc1nc(COC(=O)c2cccnc2Cl)cs1 | -12% (inactive) |
| O=C(CC(NCc1cccnc1)C(=O)O)Nc1ccc(O)cc1 (configuration not stated) | 0.451% (inactive) |
| CCOc1ccc(CN2CCN(Cc3c[nH]c4ccccc34)CC2)cc1 | 4.58% (inactive) |
| CCOC(=O)C1CCCN(C(=O)c2ccc3c(c2)sc2nc(-c4ccc(CC)cc4)cn23)C1 (configuration not stated) | -33% (active) |
| CCc1ccc(S(=O)(=O)c2nnn3c2nc(NCc2ccccc2OC)c2cc(Cl)ccc23)cc1 | 2.93% (inactive) |
| CCC(=O)Nc1c(S(=O)(=O)c2ccccc2)c2nc3ccccc3nc2n1Cc1ccccc1 | -7.1% (inactive) |
| Cc1nc2cc(NC(=O)Nc3cccc(F)c3)ccc2n1C | -4.15% (inactive) |
| OCC1(CCc2ccccc2)CCN(Cc2ccc3nsnc3c2)CC1 | -86% (active) |
| Cc1ccc2nc(CN3CCN(S(=O)(=O)c4ccc(C)c(C)c4)CC3)oc2c1 | -3.02% (inactive) |
| CCCN1CN=C(NS(=O)(=O)c2ccc(NC(C)=O)cc2)NC1 | -3.05% (inactive) |
| O=C(NCC(c1ccco1)S(=O)(=O)c1cccs1)c1ccc(F)cc1 (configuration not stated) | -7.39% (inactive) |
| CCOC(=O)N1CCN(CC(=O)c2ccc3c(c2)CCN3)CC1 | -32.2% (active) |
| Cc1ccc(N=C2NC(=O)/C(=C/C=C/c3ccco3)S2)cc1C | -15.5% (inactive) |
| COc1ccc(C(=O)NC(=S)Nc2ccc(N3CCCC3)cc2)cc1OC | -30.7% (active) |

| SMILES | activity change, negative = inhibition |
| --- | --- |
| Cc1ccc(Nc2c(-c3ccc(Cl)cc3)nc3sccn23)c(C)c1 | -21.4% (inactive) |
| CCN(CC)S(=O)(=O)c1ccc(N2CCN(C)CC2)c(NC(=O)Nc2ccccc2F)c1 | 7.64% (inactive) |
| Cc1c(CNC(C)c2ccccc2)c(C(=O)O)c(C)n1Cc1c(F)cccc1Cl (configuration not stated) | 18.6% (inactive) |
| COc1ccc(NC(=O)N2CCCn3nc(C)cc32)cc1OC | -22.3% (inactive) |
| COc1cccc(CNC(=O)CCC(=O)N2CC3CCCN3c3ccccc32)c1 (configuration not stated) | -1.97% (inactive) |
| COc1ccc(NC(=O)CSc2nnc(-c3nnn(-c4ccc(F)cc4)c3C)o2)cc1 | -7.41% (inactive) |
| Cn1nnnc1SCCNCc1ccc(Cl)c(Cl)c1 | -61.6% (active) |
| CC(=O)c1ccc(NC(=O)c2nc3nc(C)cc(C(F)F)n3n2)cc1 | 6.33% (inactive) |
| COc1ccc(N2CCN(CCNC(=O)c3nnc(Cc4c(F)cccc4Cl)o3)CC2)cc1 | 5.46% (inactive) |
| COc1ccc(N(C)S(=O)(=O)c2ccc3c(c2)CC(C)N3C(=O)C2CC2)c(OC)c1 (configuration not stated) | -41.8% (active) |
| CCOC(=O)CN(C)Cc1c[nH]c2ccccc12 | 0.896% (inactive) |
| Cn1cccc1C(=O)NNC(=O)COc1ccc(Br)cc1 | 16.4% (inactive) |
| O=C(CSc1nnc(-c2ccncc2)n1-c1ccccc1)Nc1ccc(Cl)c(Cl)c1 | 7.05% (inactive) |
| CCCN(CCC)C(=O)Cn1c(=O)n(-c2ccc(Cl)cc2)c(=O)c2c3c(sc21)CCCCC3 | 10.1% (inactive) |
| Cc1ccc2cccc(OCCCOc3ccccc3CO)c2n1 | -71.7% (active) |
| O=C(COC(=O)c1cccc(Cl)c1)Nc1ccc2[nH]c(=O)[nH]c2c1 | 2.99% (inactive) |
| CC(=O)c1cc(C#N)c(N2CC(C)OC(C)C2)nc1C (configuration not stated) | -0.422% (inactive) |
| CC(C)c1ccc(OCC(=O)N(Cc2ccc(N(C)C)cc2)C2CCS(=O)(=O)C2)cc1 (configuration not stated) | 12% (inactive) |
| Cc1ccc(C(C[N+](=O)[O-])c2c(C)cc3ccccn23)cc1 (configuration not stated) | -51.3% (active) |
| CCCCCCCCCCCC(=O)O | -4.71% (inactive) |
| Cc1cc(C)cc(NC(c2nnc(-c3cccc(F)c3)o2)c2ccc(F)cc2Cl)c1 (configuration not stated) | 12.4% (inactive) |
